Our source for the outcome and AC50 values is PubChem BioAssay (EPA / NIEHS).

SMILES strings stand for the structures. Results filed as inconclusive are left out. Activity calls are given as the source filed them. How the source made its calls, unless noted: active means hit-call score of the fitted dose curve at least 0.9, where 1 is the maximum; inconclusive means response in the unintended direction; inactive means score below 0.9.

A short description of assay [1]: Tanguay_ZF_120hpf_SWIM_legacy: (Legacy) Oregon State University Tanguay Lab 120 Hour Post-fertilization zebrafish Assay for Swim Bladder Malformation (AID 2283654).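 Further: swim bladder malformation in each larva scored yes or no under brightfield.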 A digest of the protocol: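 Tropical 5D embryos dechorionated at 4 hpf; 1 embryo/well from 6 hpf; static, sealed, dark exposure at 28C until 120 hpf; final DMSO 0.64%; 5uM trimethyltin chloride positive control; swim bladder defect recorded yes/no; dead embryos not scored.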

The nature of assay [2]: Tanguay_ZF_120hpf_TRUN_legacy: (Legacy) Oregon State University Tanguay Lab 120 Hour Post-fertilization zebrafish Assay for Truncated Body (AID 2283655). A digest of the protocol: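 Truncated body is recorded as a binary endpoint at 120 hpf by brightfield imaging of wild-type 5D larvae. Exposure runs statically from 6 hpf at 28C with 0.64% DMSO; embryos dying earlier are not scored.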

The nature of assay [3]: Tanguay_ZF_120hpf_NC_legacy: (Legacy) Oregon State University Tanguay Lab 120 Hour Post-fertilization zebrafish Assay for Notochord and Tail Malformation (AID 2283656). The procedure, abridged: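 Binary scoring of notochord distortion by brightfield microscopy; embryos dying were not scored. Wild-type Tropical 5D embryos, chorion removed, exposed singly and statically from 6 to 120 hpf, 28C, sealed, 0.64% DMSO.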

In assay [4] the test system is Thyroperoxidase (TPO), gene 54314. Put plainly: CCTE_Simmons_AUR_rTPO: CCTE's Amplex UltraRed Assay for Thyroperoxidase (TPO) Inhibition, Simmons Lab (AID 2283662).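 On AC50: potency for loss of signal meaning inhibition of peroxidase activity.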 The procedure, abridged:
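Rat thyroid microsomes (5 ug protein) were incubated with test compound (8 concentrations, 5 nM–87.5 uM final, 0.5% DMSO), 25 uM Amplex UltraRed and 300 uM H2O2 in 200 mM phosphate buffer for 30 min at 37C in the dark; fluorescence read at 544/590 nm.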

Assay [5] is described as follows: CCTE_Simmons_CellTiterGLO_HEK293T: Viability Assessment in CCTE's Assays for Thyroperoxidase (TPO) Inhibition, Simmons Lab (AID 2283665).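 On AC50: cells exposed to compound for 24 h before readout; actives reduce ATP signal below DMSO vehicle meaning cytotoxicity.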 A digest of the protocol: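 Cells were seeded overnight, then exposed to an eight-point series up to 87.5 uM final for 24 hours. CellTiter-Glo reagent was added and luminescence read after 20 min, giving ATP-based viability versus DMSO.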

The nature of assay [6]: Tanguay_ZF_120hpf_TR_legacy: (Legacy) Oregon State University Tanguay Lab 120 Hour Post-fertilization zebrafish Assay for Touch Response (AID 2283667). A digest of the protocol: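 Binary touch-response call at 120 hpf, analysed as gain of signal versus DMSO baseline. Wild-type 5D larvae, static exposure at 28C, 0.64% DMSO final; 5uM trimethyltin chloride as positive control.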

Read-out in assay [7]: solute carrier (SLC10A1), SLC10A1 (gene 6554)
In words: LTEA_HepaRG_SLC10A1: Life Technologies and Expression Analysis (LTEA) Assay for solute carrier (SLC10A1) using HepaRG (AID 2283657; active means hit-call score of the fitted dose curve at least 0.9, where 1 is the maximum; inactive means score below 0.9). The note with it: mRNA level, 48 h; actives raise or lower the signal. A digest of the protocol: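 HepaRG, 48 h exposure, 8-pt half-log curve from 100 uM in 0.5% DMSO, duplicates. Read-out: TaqMan qRT-PCR of SLC10A1 mRNA, normalized to three housekeeping genes. Gain/loss fit vs DMSO baseline.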

Read-out in assay [8]: matrix metalloproteinase-1 (MMP1), MMP1 (gene 4312)
In words: LTEA_HepaRG_MMP1: Life Technologies and Expression Analysis (LTEA) Assay for matrix metalloproteinase-1 (MMP1) using HepaRG (AID 2283658; active means hit-call score of the fitted dose curve at least 0.9, where 1 is the maximum; inactive means score below 0.9). Conditions: mRNA level, 48 h; actives raise or lower the signal. A digest of the protocol: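 HepaRG, ~100,000 cells/well, 48 h pre-culture; serum-free induction medium; test chemical 8 conc (max 100 uM, half-log), duplicate, 48 h; 0.5% DMSO; qRT-PCR MMP1, housekeeping-normalized; gain/loss fit vs DMSO.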

Read-out in assay [9]: Cytochrome P450 (CYP24A1_1), CYP24A1 (gene 1591)
In words: LTEA_HepaRG_CYP24A1_1: Life Technologies and Expression Analysis (LTEA) Assay for Cytochrome P450 (CYP24A1_1) using HepaRG (AID 2283671; active means hit-call score of the fitted dose curve at least 0.9, where 1 is the maximum; inactive means score below 0.9). The note with it: mRNA level, 48 h; actives raise or lower the signal. A digest of the protocol:
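Readout is CYP24A1 transcript level by qRT-PCR, normalized to three housekeeping genes, with gain or loss of signal fitted against 0.5% DMSO. Human HepaRG cells received compound for 48 h at up to 100 uM.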

What is called AC50 is the concentration at which the activity in the assay is half-maximal.

As for `Cc1cc(Cc2ccc(N)c(C)c2)ccc1N`, the call in assay [1], in assay [2], in assay [3], in assay [5] and in assay [6] was inactive. Besides, in [4], the AC50 is 0.844 µM (active).
In the case of `CCCCOC(=O)CCCCC(=O)OCCCC`, the result in assay [1], in assay [2], in [3] and in assay [6] was inactive.
For the compound `CO[C@@H]1COCC[C@@H]1N[C@@H]1CC[C@@](C(=O)N2CCc3ncc(C(F)(F)F)cc3C2)(C(C)C)C1`, the outcome in assay [1], in assay [2], in [3] and in assay [6] was inactive.
Take `Cc1cc(SC2=C(O)C[C@@](CCc3ccc(N)cc3)(C(C)C)OC2=O)c(C(C)(C)C)cc1CO`: the compound was called inactive in [1], in assay [2] and in assay [3]. Further, the AC50 is 0.738 µM (active) in assay [4] and 3.9 µM (active) in assay [5].
For `CC1(C)C(=O)NC(=O)N1CO`, the compound was classed as inactive in assay [1], in assay [2], in assay [3], in assay [4] and in assay [5].
Turning to `CCC(C)N(C)C(=O)c1cc2ccccc2c(-c2ccccc2Cl)n1` (stereo not drawn), the values for the AC50 in [1], in assay [7] and in assay [6] were 18.5 µM (active), 37.7 µM (active) and 26.8 µM (active), respectively. In addition, the compound was called inactive in assay [2], in assay [3], in assay [8] and in assay [9].
On to `O=C1OC(c2ccc(O)cc2)(c2ccc(O)cc2)c2ccccc21`, for which the compound was classed as inactive in [1], in [2], in assay [3] and in assay [6]. The figures for the concentration at half-maximal activity (AC50) in [4] and in assay [5] were 2.99 µM (active) and 43.8 µM (active), respectively.
On to `Nc1nc(=S)c2[nH]cnc2[nH]1`, for which the call in assay [1], in assay [2] and in [3] was inactive. Further, the values for the concentration at half-maximal activity (AC50) in assay [4] and in assay [5] were 0.414 µM (active) and 1.29 µM (active), respectively.
As to `CC(C)(C)c1ccccc1`, the outcome in assay [1], in assay [2], in assay [3] and in assay [6] was inactive.
Regarding `C/C=C/c1ccc(OC)cc1`, the outcome in [1], in assay [2], in assay [3] and in assay [5] was inactive. Further, the AC50 in assay [4] was 28.4 µM (active).
On to `CCCCCCCCCCCCCCOS(=O)(=O)O`, for which the result in [1] and in assay [3] was inactive. Besides, the figures for the half-maximal activity concentration (AC50) in assay [2], in [4] and in assay [5] were 31.3 µM (active), 43.8 µM (active) and 22.3 µM (active), respectively.
For the compound `NC=O`, the result in assay [1], in assay [2], in assay [3] and in assay [6] was inactive.
Take `c1ccc2occc2c1`: the call in assay [1], in [2], in [3] and in assay [6] was inactive.
As for `Cc1c(C)c2c(c(C)c1O)CCC(C)(COc1ccc(CC3SC(=O)NC3=O)cc1)O2` (stereo not drawn), the result in [1], in [2], in [3] and in assay [6] was inactive. Also, the half-maximal activity concentration (AC50) is 1.91 µM (active) in assay [4] and 19 µM (active) in assay [5].
Regarding `CN(C)CCCN1c2ccccc2Sc2ccc(Cl)cc21`, the compound was classed as inactive in [1], in [2], in assay [3], in assay [6] and in assay [9]. In addition, the figures for the AC50 in [7] and in assay [8] were 21 µM (active) and 84.9 µM (active), respectively.
For the compound `CCCCCCC(C=O)=Cc1ccccc1`, the compound was called inactive in assay [1], in assay [2], in [3] and in assay [6].
Consider `O=C1c2c(O)cccc2Cc2cccc(O)c21`, for which the compound was classed as inactive in assay [1], in assay [2], in assay [3] and in assay [5]. Further, in [4], the AC50 is 11.9 µM (active).
Take `CCCC[C@H]1CN(CC2CCOCC2)C(=O)OC12CCN(C1(C)CCN(C(=O)c3c(C)ncnc3C)CC1)CC2`: the compound was called inactive in [1], in [2], in assay [3] and in assay [6].
On to `CC(C)c1cccc(C(C)C)c1NC(=O)NS(=O)(=O)c1cc(C(C)(C)O)co1`, for which the call in assay [2], in assay [3] and in assay [6] was inactive.
